According to PubChem BioAssay (NCI):
Compounds without any hit were thinned out: in the full panel of roughly 83,000, 20% have a hit.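 Compound tested at a single concentration for 48 hours in 96-well plates; a percent growth value below 10 was scored as active.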 Unmarked numbers belong to inactive results. Calls of active or inactive are those of the source.

Test system: SNB-19 CNS
Assay: NCI-60 one-dose screen, 48 h (100 = growth as untreated, 0 = no growth, -100 = all killed)
Details: 10 µM unless noted
Procedure: Growth inhibition of the SNB-19 human tumor cell line is measured as a screen for anti-cancer activity. Cells are grown in 96 well plates and exposed to the test compound for 48 hours. Compounds are tested at a single concentration, which is 10^-5 M for most compounds. The reported endpoint is percent growth (GI% or GIPRCNT), where numbers from 0 - 100% represent growth inhibition, and numbers from -100% - 0 represent cell death. For example, a value of 40 represents 60% growth inhibition. A value of 0 means no net growth occurred over the course of the experiment. A value of -40 indicates 40% of cells at the beginning of the experiment died by the end of the experiment. A value of -100 means all cells are dead at the end of the experiment.
NCI-60 Human Tumor Cell Lines Screen was performed using the standard one-dose NCI protocol, which is described in more detail at https://dtp.cancer.gov/discovery_development/nci-60/default.htm.
Compounds with GIPRCNT values below 10 were considered active. Activity score was based on GIPRCNT using the following formula: […]
Score is 0 for GIPRCNT values of 100 or above, 50 for GIPRCNT values of 0, and 100 for GIPRCNT values of -100.

How did the growth turn out when `CN1CCN(c2ccc(Nc3nc(NCCNC(=O)c4ccccc4)c4sccc4n3)cc2)CC1` was run?
The growth was 88.4%.

How did the growth turn out when `CC(=C(c1ccc(OCCN2CCCC2)cc1)c1ccc(OCCN2CCCC2)cc1)c1ccc(Cl)cc1` was run?
Its growth is -48.8% (active).

How did the growth turn out when `CC(C)(C)OC(=O)Nc1ccc(-c2cccc(Oc3ccc4nnc(Cl)n4n3)c2)cc1` was run?
Its growth is 94.9%.

`COc1ccc2[nH]cc(/C=N/Nc3ccnc4cc(Cl)ccc34)c2c1` was tested. Which growth did it give?
The growth was -100% (active).

How did the growth turn out when `NS(=O)(=O)c1nnc(/N=C/c2c(O)[nH]c3ccccc23)s1` was run?
The growth was 105%.

How did the growth turn out when `O=[N+]([O-])c1ccc(NC(=S)NNC(=S)Nc2ccc(F)cc2)cc1` was run?
Its growth is 94.4%.

Which growth does the source give for `CCOC(=O)c1cccc(NC2=C(Cl)C(=O)C(C)=C(C)C2=O)c1` here?
The growth was 96.5%.

For `NC(=O)c1ncn2c(=O)n(CCF)nnc12`, which growth is on record?
Its growth is 96.1%.

Which growth does the source give for `Cc1nc(N)sc1-c1csc(Nc2ccc(C(F)(F)F)cc2)n1` here?
Its growth is 47.3%.

How did the growth turn out when `C#CCN(C)CCCOc1ccc(NC(=O)CCCCCCCCC(=O)NO)cc1Cl` was run?
Its growth is 77.3%.

`O=C(COc1ccc(/C=C2\C(=O)Nc3ccc(Cl)cc32)cc1)Nc1ccc(Cl)cc1` was tested. Which growth did it give?
Its growth is 78.2%.

Which growth does the source give for `COc1ccc(-c2cc(-c3ccc(N(C)C)cc3)n3c(n2)nc2ccccc23)cc1` here?
The growth was 67.2%.

Which growth does the source give for `CN1CCN(Cc2ccc(NC(=O)c3cncc(C#Cc4cnc5ccc(OCC(F)F)nn45)c3)cc2C(F)(F)F)CC1` here?
Its growth is -31.7% (active).

With `O=C(/C=C/Nc1ccc(S(=O)(=O)Nc2ncccn2)cc1)c1ccc(N=Cc2c(O)[nH]c3ccccc23)cc1` as the compound, how does the growth read?
The growth was 112%.

With `COc1ccc(NC2=C(Br)C(=O)C(C)=C(C)C2=O)cc1OC` as the compound, how does the growth read?
The growth was 84.9%.

How did the growth turn out when `CC(C)(C)Nc1nc2c(OCCc3ccccc3)cccn2c1-c1cccc(Oc2ccccc2)c1` was run?
Its growth is 24.5%.

For `O=C(COc1ccc(/C=C2\C(=O)Nc3ccc(F)cc32)cc1)Nc1ccccc1`, which growth is on record?
Its growth is 93.3%.

Which growth does the source give for `COc1ccc(-c2cnc(NC(=O)CCCCCCNC(=O)C(O)(O)C(F)(F)F)s2)cc1` here?
The growth was 17.5%.

Which growth does the source give for `CC1=C(C)C(=O)C(Nc2ccc3c(c2)OCO3)=C(Br)C1=O` here?
Its growth is 93.8%.

For `COc1ccc(C(C)=C(c2ccc(OCCN(C)C)cc2)c2ccc(OCCN(C)C)cc2)cc1`, which growth is on record?
Its growth is 12.6%.

For `Clc1ccc2[nH]cc(-c3nn4cc(-c5ccncc5)nc4s3)c2c1`, which growth is on record?
The growth was 24.4%.

For `CNC(=O)c1cc(N2CCc3cc(NC(=O)Nc4ccc(N5CCOCC5)c(C(F)(F)F)c4)ccc32)ccn1`, which growth is on record?
The growth was 23.1%.

With `NS(=O)(=O)c1cccc(Nc2nc(SCC(=O)c3ccc(Cl)cc3)nc3c2CCC3)c1` as the compound, how does the growth read?
The growth was 62.5%.

For `COc1cccc2c1[C@H](OC)[C@]13O[C@@]1(C2=O)[C@H](O)[C@H](C)[C@@](O)(C(=O)[C@@H]1O[C@H]1C)[C@@H]3O`, which growth is on record?
The growth was 1.38% (active).

With `C#C[C@]1(O)CC[C@H]2[C@@H]3CC=C4c5sc(NCc6ccccc6)nc5CC[C@]4(C)[C@H]3CC[C@@]21C` as the compound, how does the growth read?
The growth was 66.2%.

With `O=C(CSc1cc[n+](CCCCO)c2ccccc12)n1ccc2ccccc21` as the compound, how does the growth read?
The growth was 100%.

With `C[C@H]1OCC2(CCN(c3cnc(C(=O)Nc4cc(F)cc5cccnc45)cn3)CC2)[C@H]1N` as the compound, how does the growth read?
Its growth is 73.5%.

`C#C[C@]1(O)CC[C@H]2[C@@H]3CC=C4c5sc(Nc6ncccc6C)nc5CC[C@]4(C)[C@H]3CC[C@@]21C` was tested. Which growth did it give?
Its growth is 1.7% (active).

For `COC(=O)c1ccc(NC2=C(Cl)C(=O)C(C)=C(C)C2=O)cc1`, which growth is on record?
The growth was 53.5%.

`Cc1ccc(-c2nc(SCC(=O)c3ccccc3)nc(Nc3ccc(S(N)(=O)=O)cc3)c2C#N)cc1` was tested. Which growth did it give?
The growth was 77.3%.

`CC[C@]12CC(C(=O)OC)=C3Nc4ccccc4[C@@]34CCN(C14)[C@@H]1c3cc4c(cc3O[C@@H]1[C@H]2O)NC1=C(C(=O)OC)C[C@@]2(CC)C3N(CC[C@@]143)C[C@H]1O[C@H]12` (stereo not given in full) was tested. Which growth did it give?
The growth was 14.2%.

How did the growth turn out when `CN1CCN(c2ccc(Nc3nc(NCCCNS(=O)(=O)c4ccccc4)c4sccc4n3)cc2)CC1` was run?
The growth was 56.6%.

Which growth does the source give for `COC(=O)[C@@H](Cc1c[nH]c2ccccc12)NC(=O)CCCCOc1cc(O)c2c(=O)cc(-c3ccccc3)oc2c1` here?
The growth was 89.4%.

Which growth does the source give for `CCCN1C=C/C(=C\C(=O)n2ccc3ccccc32)c2ccccc21` here?
The growth was 94.5%.

With `Cc1[nH]c(C(=O)Nc2ccccc2OCc2cccc(C(=O)NC3CCNC3)c2)c(Cl)c1Cl` (stereo not given) as the compound, how does the growth read?
Its growth is 9.65% (active).

How did the growth turn out when `CN(C)c1ccc(/C=N/Nc2nc(N/N=C/c3ccc(N(C)C)cc3)nc(N3CCCCC3)n2)cc1` was run?
The growth was 86%.

`C=C(C)[C@@H]1CC[C@]2(COP(=O)(OCC)OCC)CC[C@]3(C)[C@H](CC[C@@H]4[C@@]5(C)CC[C@H](OP(=O)(OCC)OCC)C(C)(C)[C@@H]5CC[C@]43C)[C@@H]12` was tested. Which growth did it give?
Its growth is 50.7%.

`Cc1ccc(-c2cc3nc(C(Cl)Cl)nc(-c4ccc(S(=O)(=O)N(C)C)cc4)n3n2)cc1` was tested. Which growth did it give?
The growth was 89.4%.

With `O=C1C(SCc2ccccc2)=C(Cl)CN1c1ccc(Cl)cc1` as the compound, how does the growth read?
The growth was 96.9%.

`Fc1cccc(Cl)c1/C=N/Nc1nc(N/N=C/c2c(F)cccc2Cl)nc(N2CCCCC2)n1` was tested. Which growth did it give?
The growth was 25.8%.
